From PubChem
POLI inh = inhibitors of human DNA polymerase iota; Q9UNA4; Pol iota fluorescent replication assay, 10 min; Potency, µM (series often up to 115 µM), usual class: inhibitors; hit rate 1% among 390,000; AID 588590
Target sequence (Q9UNA4 whole entry, looked up): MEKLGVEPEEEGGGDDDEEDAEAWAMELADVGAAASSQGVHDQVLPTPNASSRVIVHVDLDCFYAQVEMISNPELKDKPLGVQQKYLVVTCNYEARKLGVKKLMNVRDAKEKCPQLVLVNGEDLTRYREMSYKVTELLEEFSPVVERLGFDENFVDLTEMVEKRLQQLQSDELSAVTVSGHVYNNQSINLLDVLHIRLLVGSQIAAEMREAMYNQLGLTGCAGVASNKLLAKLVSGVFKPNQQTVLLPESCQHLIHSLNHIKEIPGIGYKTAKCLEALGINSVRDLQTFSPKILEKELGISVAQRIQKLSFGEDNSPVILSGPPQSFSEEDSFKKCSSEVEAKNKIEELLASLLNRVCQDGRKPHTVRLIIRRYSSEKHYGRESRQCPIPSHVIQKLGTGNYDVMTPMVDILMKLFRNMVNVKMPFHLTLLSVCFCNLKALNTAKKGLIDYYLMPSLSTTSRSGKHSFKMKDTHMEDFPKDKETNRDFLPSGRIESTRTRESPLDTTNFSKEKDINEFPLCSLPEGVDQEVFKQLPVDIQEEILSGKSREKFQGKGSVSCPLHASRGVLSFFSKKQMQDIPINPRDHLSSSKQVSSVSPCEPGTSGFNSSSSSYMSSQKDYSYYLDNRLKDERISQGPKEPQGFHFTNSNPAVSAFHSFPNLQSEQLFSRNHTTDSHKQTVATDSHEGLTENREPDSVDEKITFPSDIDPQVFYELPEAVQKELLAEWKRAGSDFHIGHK
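Pol iota at 10 nM preincubated 15 min with compounds at room temperature; reaction started with fluorescent substrate, 50 nM final. Fluorescence read kinetically at 0 and 10 min; buffer-only wells as negative control.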
FEN1 inh-1 = blocks human flap endonuclease 1; P39748; Recombinant FEN1 flap cleavage, fluorescence, 15 min; hit rate 0.35% among 390,000; Potency, µM (highest dose often 114 µM), actives largely listed as inhibitors; note: nearly all actives have a fitted effect of over 65% in size
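With each library titrated from low to high concentration, compounds met 10 nM FEN1 for 15 min at room temperature before 50 nM substrate was added; readings at 0 and 15 min fed four-parameter Hill curve fits.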
Pol eta inh-1 = blocks human DNA polymerase eta activity | Q9Y253 | Potency, µM (titrated, usually from 114 µM), most hits filed as inhibitors | AID 588591 | recombinant Pol eta, fluorescent DNA replication assay | hit rate 1.2% among 390,000
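Fluorescent replication assay: 50 nM final substrate added after a 15 min room-temperature compound preincubation with 10 nM enzyme. Signal taken at 0 min and again at 10 min.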
WRN inhibitor = WRN helicase (human) inhibition | Q14191 | WRN helicase unwinding, fluorescent forked duplex, kinetic | Potency, µM (doses to about 114 µM), actives largely listed as inhibitors | hit rate 0.46% among 360,000 | AID 651768; note: nearly all actives have a fitted effect of over 55% in size
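Screening of the MLSMR collection measured strand separation of a quenched forked DNA duplex (100 nM) by 20 nM WRN with 2 mM ATP, all final. Compounds were preincubated with enzyme 15 min at room temperature.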
Pol kappa inh-1 = blocks human DNA polymerase kappa activity; purified Pol kappa, fluorescent DNA synthesis assay, 10 min; Potency, µM (highest dose often 107 µM), hits mostly inhibitors; hit rate 0.53% among 400,000; Q9UBT6; AID 588579
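Fluorescent qHTS in 1536-well format: enzyme (10 nM) and compound sat 15 min at room temperature before 50 nM substrate (final) was added. Signal taken at 0 and 10 min; no-enzyme buffer wells were negative controls.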
Pol beta inh = DNA polymerase beta (human) inhibition | Pol beta primer extension/strand displacement, fluorescence kinetic | Potency, µM (highest dose often 114 µM), actives largely listed as inhibitors | hit rate 1.3% among 340,000 | AID 485314
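Pol beta (10 nM) was preincubated with compound for 15 min at room temperature. The reaction was then started with 50 nM substrate and read immediately and after a further 10 min at room temperature.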
PGK validate = validation of Trypanosoma brucei phosphoglycerate kinase inhibitors; TbPGK coupled GAPDH assay, Kinase-Glo luminescence; hit rate 79% among 500; Potency, µM (highest dose often 57.5 µM), usual class: inhibitors; shares compounds with Pol kappa inh-1; note: nearly all actives have a fitted effect of over 65% in size
POLI cherry-pick = Human Pol iota inhibitor confirmatory assay. shares compounds with Pol kappa inh-1. Pol iota primer extension, TAMRA/BHQ fluorescence. Potency, µM, usual class: inhibitors. hit rate 77% among 1,500
Pol kappa inh-2 = Pol kappa (human) inhibition, cherry-pick confirmation | shares compounds with Pol eta inh-1 | AID 720501 | purified Pol-kappa, fluorescent strand-displacement substrate | hit rate 76% among 920 | Potency, µM, most hits filed as inhibitors
Pol eta inh-2 = Pol eta (human) inhibition, cherry-pick confirmation; hit rate 64% among 2,600; Potency, µM, usual class: inhibitors; Pol eta primer extension, TAMRA/BHQ fluorescence, 10 min; shares compounds with Pol eta inh-1
FEN1 inh-2 = FEN1 inhibition, cherry-pick retest; shares compounds with FEN1 inh-1; FEN1 flap cleavage, TAMRA/BHQ2 fluorogenic DNA substrate; Potency, µM, usual class: inhibitors; hit rate 79% among 880; AID 720498; note: nearly all actives have a fitted effect of over 60% in size
Numbers stand for hits; 0 = inactive; ? = inconclusive; - = no result given; ! = a repeat was not active; [ ] = another dose, or the depositor's remark. Sampled rows, rich in hits. Any-hit rate of the full collection: about 2.4%. Calls come from the whole dose curve; as a rule, active = well fitted curve in the direction sought with a large enough effect; inconclusive = small, poorly fitted or top-dose-only effect, or another doubt; inactive = no such curve, though single readings can be large; an effect the other way counts as inactive or inconclusive.

SMILES | POLI inh | FEN1 inh-1 | Pol eta inh-1 | WRN inhibitor | Pol kappa inh-1 | Pol beta inh | POLI cherry-pick | Pol eta inh-2 | FEN1 inh-2 | others
O=[N+]([O-])c1ccccc1S(=O)(=O)Nc1ccc(S(=O)(=O)Nc2nccs2)cc1 | ? | 0 | 0 | 0 | 0 | 0 | - | - | -
CCOC(=O)c1ccc(N2CCN(c3cccc(Cl)c3)CC2)c(NC(=O)Nc2ccc(Cl)cc2)c1 | 0 | 0 | 0 | - | 0 | 0 | - | - | -
Cc1c(CCC(=O)O)c(=O)oc2c(C)c3occ(-c4ccc(Br)cc4)c3cc12 | 0 | 0 | 18µM | 63µM | 0 | 0 | 34 | ? | ?
CCOc1ccc(S(=O)(=O)Nc2cc(SCC(=O)O)c(O)c3ccccc23)cc1 | 10µM | ? | 44.7µM | 79.4µM | 0 | ? | ? | ? | 67.5
O=C(CSc1nnc(-c2cccc(S(=O)(=O)N3CCCC3)c2)n1-c1ccccc1)Nc1ccc(C(=O)O)cc1 | ? | ? | 35µM | 50µM | ? | 32µM | 42 | 43 | 76
CC(=O)N1CCN(c2ccc(NS(=O)(=O)c3ccc4c(c3)CC(=O)N4)cc2)CC1 | - | - | - | - | - | - | - | ? | -
O=c1cc(Br)c(O)c(Br)cc1Br | 4.5µM | ? | 18µM | ? | 50µM | - | ? | 60 | -
COc1ccc(CCNC(=O)Cn2nc(C)c3c(C)n(-c4ccc(C)cc4)nc3c2=O)c(OC)c1 | ? | ? | ? | - | 0 | 35µM | 67 | 85 | 48 | Pol kappa inh-2=27
O=[N+]([O-])c1ccc(-c2ccc(/C=N/c3c(-c4ccco4)nc4ccccn34)o2)cc1 | 0 | 0 | 0 | 0 | 0 | 0 | - | - | -
COc1cc(N)c(Cl)cc1C(=O)OCCCN1CCCCC1 | - | - | - | - | 0[19.4 µM] | - | - | - | -
CC(=O)Nc1nnc(SCc2cc(=O)c3cc(C)ccc3[nH]2)s1 | 79µM | 0 | 50µM | - | 0 | 40µM | 67 | ? | - | Pol kappa inh-2=17
CCc1nn(CC(=O)NCc2ccc(C)cc2)c(=O)c2cc3occc3n12 | 0 | 0 | 0 | - | 0 | ? | - | - | -
CCOC1=C2[C@H](c3ccc(Cl)cc3)N(S(=O)(=O)c3ccc(C)cc3)C[C@H]2n2c(=O)n(-c3ccccc3)c(=O)n2C1 | - | - | - | 0 | - | - | - | - | -
CC(C1SC(=S)NC1=O)C1SC(=S)NC1=O (configuration not stated) | - | - | 5µM | ? | - | - | 42 | 9.5 | ? | Pol kappa inh-2=17
C=Cc1c(C)c2cc3[nH]c(cc4nc(cc5nc(cc1[nH]2)C(C)=C5CCC(=O)O)C(CCC(=O)O)=C4C)c(C)c3C=C | 10µM | 35.5µM | 4.47µM | 35.5µM | 9.47µM | 1.41µM | 2.99 | 2.69 | 33.8 | PGK validate=0.231µM
CC(NC1=CC(=O)c2cccnc2C1=O)C(O)c1ccccc1 (configuration not stated) | 4.5µM | ? | 16µM | ? | 0 | - | 19 | 24 | ?
O=C(NC(c1ccco1)c1cc(Cl)c2cccnc2c1O)c1ccsc1 (configuration not stated) | - | - | - | - | - | - | - | - | ?
COc1ccc(NC(=O)C2(C)Cc3c(-c4cccc(C(N)=O)c4)ccnc3O2)cc1OC (configuration not stated) | - | - | - | 0 | - | - | - | - | -
CN(C)CCNC(=O)c1cccc2nc3cccc(F)c3nc12 | 89µM | 14µM | ? | 0[11.6 µM] | ? | - | 42 | - | 19 | Pol kappa inh-2=17
O=C(O)c1cc(O)c2c(c1)C(=O)c1cccc(O)c1C2=O | 39.8µM | ? | 50.1µM | 26.7µM | 50.1µM | 11.2µM | 67 | 75.7 | 4.26 | Pol kappa inh-2=47.4
COc1ccc(S(=O)(=O)N2C[C@H]3CON(C)[C@H]3C[C@H]2c2ccc(-c3cc4ccccc4o3)cc2)cc1 | - | - | 0 | 0 | - | - | - | - | -
O=C(O)CCN1C(=O)/C(=C\c2cccc(Oc3ccccc3)c2)SC1=S | 25.1µM | ? | 39.8µM | ? | ? | ? | ? | 75.7 | -
O=C(Nc1ccc(-c2nnc(-c3ccccc3)o2)cc1)C(F)(F)F | 0 | 0 | 0 | 0 | 0 | 0 | - | - | -
CC1(C)CC(N=c2cc(-c3ccccc3)oc3ccc(Cl)cc23)CC(C)(C)N1 | ? | 28µM | ? | 0 | ? | 4µM | 19 | - | 19
CCOc1ccc(N2CC(NC(=O)C3CC3)CC2=O)cc1 (configuration not stated) | ? | 0 | 0 | - | 0 | 0 | - | - | -
SMILES | POLI inh | FEN1 inh-1 | Pol eta inh-1 | WRN inhibitor | Pol kappa inh-1 | Pol beta inh | POLI cherry-pick | Pol eta inh-2 | FEN1 inh-2 | others
CCN(C(=O)C(C)N1C(=O)/C(=C/c2ccco2)SC1=S)C1CCS(=O)(=O)C1 (configuration not stated) | 22µM | ? | 16µM | 50µM | 28µM | 11µM | 42 | 27 | -
CCOc1ccc(-c2ccc(/C=C3/C(=N)N4C(C)=CSC4=NC3=O)o2)c([N+](=O)[O-])c1 | 39.8µM | 0 | 14.1µM | ? | ? | 35.5µM | - | ? | -
CCN(c1ccccc1)S(=O)(=O)c1ccc2[nH]cc(C(=O)NCCOC)c(=O)c2c1 | 0 | 0 | ? | 0 | 0 | 0 | - | - | -
CCOC(=O)C1=CCC(c2ccc(CC)cc2)N(S(=O)(=O)c2ccc(C)cc2)C1 (configuration not stated) | - | - | - | 0 | - | - | - | - | -
COc1cc(/C=C(\C#N)c2nc3ccccc3[nH]2)ccc1OCc1ccc(F)cc1 | ? | ? | 79.4µM | - | 0 | 11.2µM | 67 | ? | -
O=C(CC1N=C2c3ccccc3N=C(SCC(=O)Nc3ccccc3F)N2C1=O)NCc1cccs1 (configuration not stated) | 0 | 0 | 0 | - | 0 | 0 | - | - | -
C=CCC1(CC=C)CCCN1C(=O)C1CCC(=O)N(Cc2ccc(Cl)cc2)C1 (configuration not stated) | - | - | 0 | 0 | - | - | - | - | -
COc1cc(OC)c(/C=C2\SC(=O)N(CC(=O)Nc3ccccc3F)C2=O)c(OC)c1 | 0 | 0 | 0 | 0 | 0 | 0 | - | - | -
Cc1cc(C)n(Cc2ccc(C(=O)N/N=C/c3ccc(-c4ccc([N+](=O)[O-])cc4)o3)o2)n1 | 10µM | 56µM | 6.3µM | 32µM | 25µM | 2µM | 17 | 43 | 76
O=C(O)c1cc(O)c2c(c1)[C@@H]([C@H]1c3cc(C(=O)O)cc(O)c3C(=O)c3c(O[C@@H]4O[C@H](CO)[C@@H](O)[C@H](O)[C@H]4O)cccc31)c1cccc(OC3O[C@H](CO)[C@@H](O)[C@H](O)[C@H]3O)c1C2=O (some centres not stated) | 0 | ? | 0 | 1.1µM | 0 | - | 3 | 6 | 30 | PGK validate=2.6µM;Pol kappa inh-2=2.7
